# Bioassay records as filed in PubChem.
# Rows were chosen to be rich in hits. Some 7.6% of all compounds tested hit in one or more screens of this group.
# Giardia killer = Giardia lamblia killing; AID 540267; activity change, % at 7.66 µM, hits read low; 340,000 compounds, 0.15% hits; Giardia lamblia trophozoite viability; in the data active means activity change below about -80%; inconclusive means between about -30% and that limit;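 further: parasites exposed to compound for two days anaerobically before the ATP read; on the % scale 0 is the no-effect control and ±100 the full control effect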
#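 Media and compound were dispensed first, then trophozoites at 100 cells/well; plates sat 48 hrs at 37 deg C without oxygen before ATP luminescence reagent was added and read after 15-30 min at room temperature.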
# ELG1 repair inh = ELG1-dependent DNA repair inhibition | HEK293T ELG1-luciferase reporter, luminescence, 16 h; DNA damage induced by 5-fluorouridine | Potency, µM (highest dose often 46.1 µM), without a hit: top-dose activity change, negative = inhibition, most hits filed as inhibitors | 330,000 compounds, 2.3% hits; further: potency means the concentration at half of the fitted maximal effect; on the % scale 0 is the no-effect control and ±100 the full control effect; nearly all actives have a fitted effect of over 55% in size
#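 In this reporter screen, reduction of luminescence relative to DMSO vehicle indicated activity. Compounds and 5-fluorouridine were added together to 2,000 cells per well, incubated for 16 hr at 37 °C, then developed with ONE-Glo.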
# VP16 counter = inhibits Gal4-VP16 luciferase reporter, ROR gamma counter-screen | Drosophila S2 Gal4-VP16 UAS-luciferase, luminescence, 20 h | Potency, µM (titrated, usually from 53.6 µM), inactives show top-dose activity, negative = inhibition, actives largely listed as inhibitors | AID 2546 | 310,000 compounds, 3.5% hits;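 further: Gal4-VP16 expression switched on by copper sulfate through the metallothionein promoter; potency means the concentration at half of the fitted maximal effect; on the % scale 0 is the no-effect control and ±100 the full control effect; nearly all actives have a fitted effect of over 50% in size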
# BRCA1 expr up = activators of BRCA1 expression | MCF7-BRCA1-FFLuc reporter, luminescence, 48 h; response scale: scaled: vehicle 0%, 10 µM genistein 100% | Potency, µM (doses to about 46.1 µM), for inactives: top-dose activation, usual class: activators | 380,000 compounds, 1.1% hits; further: potency means the concentration at half of the fitted maximal effect; nearly all actives have a fitted effect of over 80% in size
#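 Luminescence from a BRCA1-driven firefly luciferase in MCF7 cells was read after 48 h compound exposure at 37 C. Data normalized against DMSO and a 10microM genistein activation control, then curve-fitted across the titration.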
# RORg inh = inhibitors of mouse ROR gamma transcriptional activity. P51450. Drosophila S2 Gal4-RORgamma UAS-luciferase reporter, 20 h. Potency, µM (series often up to 53.6 µM), inactives show at the highest dose activity change, negative = inhibition, usual class: inhibitors. 310,000 compounds, 5.4% hits. AID 2551; further: potency means the concentration at half of the fitted maximal effect; on the % scale 0 is the no-effect control and ±100 the full control effect; nearly all actives have a fitted effect of over 60% in size
# Target sequence (P51450 whole entry, looked up, the tested form may be a part): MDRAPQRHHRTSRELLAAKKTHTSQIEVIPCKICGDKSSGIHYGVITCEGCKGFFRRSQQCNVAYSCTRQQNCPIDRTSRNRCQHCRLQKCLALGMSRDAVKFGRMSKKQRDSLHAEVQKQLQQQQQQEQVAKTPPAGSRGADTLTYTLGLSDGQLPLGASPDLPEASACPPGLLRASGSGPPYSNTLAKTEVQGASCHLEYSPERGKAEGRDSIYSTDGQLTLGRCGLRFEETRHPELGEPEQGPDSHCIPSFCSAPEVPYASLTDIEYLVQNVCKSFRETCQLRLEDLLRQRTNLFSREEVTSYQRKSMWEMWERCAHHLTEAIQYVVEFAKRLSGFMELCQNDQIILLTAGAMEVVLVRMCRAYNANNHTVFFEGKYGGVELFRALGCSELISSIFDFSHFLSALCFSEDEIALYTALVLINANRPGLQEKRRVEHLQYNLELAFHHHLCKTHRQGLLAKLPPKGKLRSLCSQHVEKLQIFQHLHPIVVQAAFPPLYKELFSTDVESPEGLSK
#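 Drosophila S2 cells stably expressing Gal4-DBD/mouse RORγ fusion under metallothionein promoter plus UAS-luciferase; compound 1 h, then 700 uM CuSO4 induction for 20 h at ambient temperature; inhibition read as reduced luminescence.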
# p53 reactivation = restores transcriptional activity of mutant p53; H1299 p53-A138V BP100-luciferase reporter, luminescence, 24 h; Potency, µM (doses to about 92.2 µM), for inactives: at the highest dose activity change, positive = activation, most hits filed as activators; 320,000 compounds, 0.063% hits; AID 504706; further: potency means the concentration at half of the fitted maximal effect; % of control where 0% means no effect; nearly all actives have a fitted effect of over 45% in size
#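 H1299 (p53-null), stable ts p53-A138V + BP100-Luc; 1000 cells/well, Opti-MEM/10% FBS; cpd 4 pt, 1:5; 24 h, 37 deg C, 5% CO2; detection reagent 10 min RT; luminescence.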
# * = called active by the depositor; ? = inconclusive; . = no result shown; [ ] = remark or other dose. Unless noted, the call rests on the fitted dose curve; in most records, active means well fitted curve in the direction sought with a large enough effect; inconclusive means small, poorly fitted or top-dose-only effect, or another doubt; inactive means no such curve, though single readings can be large; an effect the other way counts as inactive or inconclusive.
SMILES,Giardia killer,ELG1 repair inh,VP16 counter,BRCA1 expr up,RORg inh,p53 reactivation
CCOC(=O)c1cccc(NC(=O)CSc2nc3cccnc3n2C)c1,-3,18µM*,-27%,-26%,?,-24%
Cc1cc(=O)n2[nH]c(NCc3ccccc3F)nc2n1,4,7%,0%,12%,-1%,2%
COc1ccc(-c2nnc(NC(=O)c3ccco3)s2)cc1,-2,?,-13%,?,-34%,?
CCC(C)c1ccc(NC(=S)NC(C)C2CCCO2)cc1 (configuration not stated),-10,?,18µM*,38%,6.3µM*,9%
O=C(Nc1nnc(-c2ccccc2)s1)c1cccc(S(=O)(=O)N2CCOCC2)c1,11,2%,-20%,20%,-5%,17%
c1ccc2[nH]c(SCC3CCCCO3)nc2c1 (configuration not stated),-9,?,5%,100%,-41%,19%
Cc1[nH]n(-c2ccc([N+](=O)[O-])cc2)c(=O)c1C=NCCc1ccc(S(N)(=O)=O)cc1,-8,0%,-2%,-7%,-18%,0%
CCN(CC)S(=O)(=O)c1cccc(-c2nnc(SCC(=O)c3cc(C)n(C4CC4)c3C)o2)c1,4,?,17%,3%,7%,0%
Cc1ccc(CSCC(=O)N2CCN(c3ccccc3)CC2)cc1,-9,-3%,?,-5%,35%,4%
Cc1nc(NC(=S)Nc2ccccc2)sc1C,-13,?,5µM*,?,0.89µM*,3%
O=C(CCN1CCOCC1)NNC(=S)NC(=O)c1ccccc1,-8,?,-1%,12%,14µM*,-5%
O[C@@H]1CN(C2CCN(Cc3ccccc3)CC2)CC[C@H]1N1CCCCCC1,3,.,.,2%,.,.
CC1CCCC(C)N1C(=O)/C=C/c1ccc(S(=O)(=O)N2CCOCC2)cc1 (configuration not stated),-4,13µM*,.,3%,.,2%
Cc1ccc(NC(=S)NCCc2c[nH]c3ccccc23)cc1,6,?,20µM*,?,7.9µM*,4%
COc1ccccc1NC(=O)Cn1nc(C)n2cccc2c1=O,-26,?,4%,18%,-8%,-1%
CC1(C(=O)NS(=O)(=O)c2cccc(C#N)c2)CCN1C(=O)c1ccccc1 (configuration not stated),.,.,.,13%,.,.
CCCCNC(=S)N1CCN(C(c2ccccc2)c2ccccc2)CC1,6,21µM*,?,-56%,3.2µM*,-6%
Cc1ccc(S(=O)(=O)N(Cc2cccc(F)c2)C(=O)N2CCN(C)CC2)cc1,-4,21%,.,2%,.,1%
COCC(C)N=C1NN=C(c2cccs2)C(CC(=O)O)S1 (configuration not stated),17,4%,11µM*,-14%,2µM*,4%
Cc1ccccc1OCCCn1c(=O)sc2ccccc21,-14,?,10µM*,?,2.8µM*,12%
Cc1oc2cc(OCc3cnn(-c4ccccc4)c3)ccc2c(=O)c1Oc1ccccc1F,8,4%,-13%,-28%,32%,-2%
COC(F)(F)C(Cl)Cl,.,.,-3%,.,7%,.
Cc1cc(C(=O)CSc2nnnn2-c2ccccc2)c(C)n1-c1ccc2c(c1)OCO2,-17,-3%,11µM*,-56%,-35%,10%
O=C(COc1ccc(Cl)cc1Cl)NCc1ccco1,0,?,-18%,10µM*,?,?
COc1ccc(NC(=S)NCCCc2ccccc2)cc1,-2,1%,13µM*,44%,3.5µM*,12%
SMILES,Giardia killer,ELG1 repair inh,VP16 counter,BRCA1 expr up,RORg inh,p53 reactivation
c1ccc(-c2[nH]ncc2-c2ccnc3ccccc23)nc1,.,.,3.2µM*,.,2µM*,.
Cc1ccc(-c2nnc(SCC(=O)Nc3ccc4c(c3)oc3ccccc34)n2C)c(Cl)c1,-14,18µM*,10%,-10%,-15%,3%
CC(C)CN(C(=O)COC(=O)c1ccccn1)c1c(N)n(Cc2ccccc2)c(=O)[nH]c1=O,2,-10%,.,13%,.,9%
CCOc1cc(C(=O)OC(C)C(=O)Nc2ccc(S(N)(=O)=O)cc2)ccc1OCC(=O)N1CCOCC1 (configuration not stated),37,-1%,.,0%,.,4%
COc1ccc(-c2cn[nH]c2-c2ccc(O)cc2O)cc1OC,-8,-12%,-3%,-42%,-3%,-4%
Cc1cc(C)n2nc(SCC(=O)Nc3ccc(O)cc3)nc2n1,-5,-8%,-2%,-24%,5%,12%
O=C(CN1C(=O)C2C3CCC(C3)C2C1=O)OCC(=O)c1ccc(Br)cc1 (configuration not stated),-8,8%,3%,-13%,10%,10%
Cc1cccc(C)c1,.,.,-1%,.,-45%,.
CCCn1c(=O)c(C(=O)NCCc2ccc(OC)cc2)c(O)c2ccccc21,21,-12%,13µM*,-40%,?,6%
Cc1noc2ncc(C(=O)c3cc(F)ccc3O)cc12,-17,-1%,1%,5%,29%,1%
COc1ccc(OC)c(S(=O)(=O)N2CCN(c3ccccc3)CC2)c1,-18,4%,4%,-11%,2%,-3%
O=C(CC(Nc1ccccc1)C(=O)O)c1ccccc1 (configuration not stated),6,?,7.9µM*,11µM*,11µM*,?
CCn1c(-c2ccc(-c3ccccc3)cc2)c[nH]c1=S,8,?,1.6µM*,-8%,1.8µM*,-1%
Cc1ccc(-c2nc3ccccc3[nH]2)cc1NC(=O)c1ccco1,-13,-4%,2%,48%,22%,8%
Cc1cccnc1Nc1nc(-c2ccc(F)cc2)cs1,-15,?,?,23%,?,.
O=c1c2c([nH]c3ccccc13)CCCCC2,6,?,18µM*,-32%,?,-1%
Cc1n[nH]c(=S)n1/N=C/c1ccc(OCc2ccc(Cl)cc2)cc1,-11,?,-13%,5µM*,5.6µM*,14%
Cc1cc2ncn(/N=C/c3ccc(-c4ccccc4)o3)c2cc1C,2,-5%,20µM*,-4%,11µM*,-8%
